According to PubChem BioAssay (NCI):
Compounds without any hit were thinned out: in the full panel of roughly 79,000, 15% have a hit. Rule as the data show it: active = growth inhibition above about 70%; inactive = the rest. Where a SMILES comes first, the peptide text is derived from it. [ ]: non-standard residue; d: D form. The star is where a group is joined. ξ: configuration not given here. ξPhe(4-NO2) = NC(Cc1ccc([N+](=O)[O-])cc1)C(=O)O; Hpg = N[CH](C(=O)O)c1ccc(O)cc1; Boc = CC(C)(C)OC(=O)*; OBn = c1ccc(CO*)cc1

How the values were obtained:
[1] = NCI Yeast Anticancer Drug Screen. Data for the rad50 strain (AID 155);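 also: 0% = growth of vehicle-only cultures of the same strain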; conditions: S. cerevisiae rad50 strain growth inhibition; at 50.0 µM; active compounds read high
Method in brief: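 Readout: growth inhibition relative to vehicle-treated cultures. Compound exposure was carried out in a genetically defined yeast strain deficient in DNA damage repair.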

[2] = NCI Yeast Anticancer Drug Screen. Data for the mec2-1 strain (AID 157); conditions: S. cerevisiae mec2-1 strain, at 50.0 µM, active compounds read high
Method in brief: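 Compounds were applied to mec2-1 yeast cells. Their growth was then compared with that of vehicle-treated cultures to give growth inhibition.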

[3] = NCI Yeast Anticancer Drug Screen. Data for the sgs1 mgt1 strain (AID 161);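 also: 0% = growth of cultures given vehicle only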; conditions: S. cerevisiae sgs1 mgt1 strain, at 50.0 µM, active compounds read high
Method in brief: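 Growth of a repair-deficient yeast mutant was monitored after compound treatment and expressed as inhibition relative to vehicle-treated cultures.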

[4] = NCI Yeast Anticancer Drug Screen. Data for the cln2 rad14 strain (AID 165);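 also: 0% = growth equal to vehicle treated cultures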; conditions: S. cerevisiae cln2 rad14 strain, at 50.0 µM, active compounds read high
Method in brief: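 Strain: cln2 rad14 yeast, altered in cell cycle control and DNA damage repair. Read-out: growth inhibition vs vehicle.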

[5] = NCI Yeast Anticancer Drug Screen. Data for the bub3 strain (AID 167); conditions: S. cerevisiae bub3 mutant strain, at 50.0 µM, active compounds read high
Method in brief: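 Readout: yeast growth inhibition, expressed relative to vehicle-only wells. The test organism is a mutant strain from a panel with lesions in DNA repair or checkpoint genes.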

[6] = NCI Yeast Anticancer Drug Screen. Data for the mlh1 rad18 strain (AID 175); conditions: S. cerevisiae mlh1 rad18 strain growth inhibition; at 50.0 µM; active compounds read high
Method in brief: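 A repair-deficient yeast strain is exposed to test compound, and growth is scored relative to vehicle-treated controls.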

Measured: growth inhibition

Oc1ccc2c(c1)-c1ccccc1C2
inactive: [1] 38.8% | [2] 2.9% | [3] -4.5% | [4] 17.2% | [5] 37.3% | [6] 29.9%

CCOC(=O)C1=C(NC(C)(C)C)OCC1=O
inactive: [1] -10.7% | [2] -17.9% | [3] -2.2% | [4] 3.1% | [5] -16.6% | [6] 16.1%

COc1ccc(C2(C)C=C(C)C=C(C)C2=O)cc1 (stereo not given)
inactive: [1] -5.1% | [2] 2.9% | [3] -12.2% | [4] -15.9% | [5] -9.65% | [6] 7.75%

O=S(=O)(O)C(Nc1ccc(Cl)cc1)c1ccccc1 (stereo not given)
inactive: [1] 0.15% | [2] 6.2% | [3] 4.6% | [4] 12.5% | [5] 11.2% | [6] 10.3%

C[CH2][Sn]([CH2]C)([N](c1ccccn1)c1ccccn1)[N](c1ccccn1)c1ccccn1
inactive: [1] -1.75% | [2] -2.25% | [3] -26.2% | [4] 4.3% | [5] -0.6% | [6] -25.1%

CC(C)CSc1nc2ccc(N=Cc3ccccc3O)cc2s1
inactive: [1] -29.4% | [2] -5.5% | [3] -11.3% | [4] -13% | [5] 8.75% | [6] -17.3%

CCC[C@H]1C(=O)N=C(N)N1C(=O)OCc1ccccc1
inactive: [1] 0.9% | [2] 2.9% | [3] -5.5% | [4] -28.3% | [5] -3.3% | [6] -7%

C=C(C)COB(OCC(=C)C)OCC(=C)C
inactive: [1] -6.3% | [2] -25.4% | [3] -2.25% | [4] 1.95% | [5] -10.8% | [6] -16.2%

COc1ccc(C2c3cc4c(cc3OC3(N5CCCC5)CCCC23)OCO4)c(OC)c1 (stereo not given)
inactive: [1] 0.85% | [2] -6.8% | [3] -1.5% | [4] 14.2% | [5] 15.2% | [6] 11.6%

CCCS(=O)(=O)N(CC)CC
inactive: [1] -0.4% | [2] -10.8% | [3] -1.9% | [4] -27.5% | [5] -5.65% | [6] -15.4%

O=C(Cn1cc(I)c(C(=O)NCC(O)CO)n1)NCC(O)CO (stereo not given)
inactive: [1] -2.2% | [2] -8.7% | [3] -8.4% | [4] 26.9% | [5] -5.9% | [6] -9.25%

CC1(C)N=C(N)N=C(N)N1CCCCc1ccccc1
inactive: [1] -23.7% | [2] -41.9% | [3] -27.4% | [4] -25.4% | [5] -71.8% | [6] -16.6%

CSCCCNC(=O)c1csc(-c2csc(CCNC(=O)[C@@H](NSc3ccccc3[N+](=O)[O-])[C@@H](C)O)n2)n1
inactive: [1] 0.15% | [2] 6.05% | [3] 1.3% | [4] -22.1% | [5] 0.95% | [6] 18.9%

O=[N+]([O-])c1cc(Cl)cc2c1-c1c(Cl)cc(Cl)cc1C2
inactive: [1] 16.8% | [2] 28.3% | [3] 7.65% | [4] 20.8% | [5] -6.25% | [6] 4.05%

C[N+](C)(C)c1ccc(C(N)C(=O)O)cc1 (stereo not given)
inactive: [1] -7.7% | [2] -18.3% | [3] -17.1% | [4] -30.1% | [5] -41.7% | [6] 2.8%

O=c1[nH]cc(CCOCc2ccccc2)c(=O)[nH]1
inactive: [1] -4.3% | [2] -8.15% | [3] 0.3% | [4] 34.2% | [5] -10.4% | [6] -17%

CO/C=C/CCCNCc1ccccc1
inactive: [1] -4.5% | [2] -27.4% | [3] 20.6% | [4] 9.7% | [5] 6.3% | [6] 1.2%

O=C1CCCC2(c3ccc([N+](=O)[O-])cc3)C1C1C(=O)CCCC12c1ccc([N+](=O)[O-])cc1 (stereo not given)
inactive: [1] 44% | [2] -0.6% | [3] 14.2% | [4] 12.6% | [5] 5.4% | [6] 5.5%

CCCCCCC(C)OC(=O)CCl (stereo not given)
inactive: [1] -0.55% | [2] -6.4% | [3] 2.25% | [4] 6.1% | [5] 1.25% | [6] 0.95%

Cn1c2c(c(=O)c3c4[nH]c5c(c(=O)c4ccc31)CCCC5)CCCC2
inactive: [1] -10.2% | [2] 3.7% | [3] -15.1% | [4] -5.65% | [5] -4.95% | [6] 3.6%

Nc1ccc(OCC(O)N2C(=O)c3ccccc3C2=O)cc1 (stereo not given)
inactive: [1] -46.2% | [2] -39.5% | [3] -32.9% | [4] 14.4% | [5] 29.9% | [6] -17.9%

O=C(O)CCc1ccccc1C(=O)O
inactive: [1] 19.6% | [2] -19.6% | [3] -2% | [4] -9.8% | [5] -10.1% | [6] 9.5%

CC(C)CC(N)C(=O)NC(C(=O)O)c1ccc(O)cc1 (stereo not given) (H-Leu-[Hpg]-OH; configuration not given here)
inactive: [1] -5.3% | [2] -10.1% | [3] 3.4% | [4] -20.4% | [5] 2.7% | [6] 15.8%

COc1ccc2ccc3[nH]c4c(C)cnc(NCCCN(C)C)c4c3c2c1
inactive: [1] 34.8% | [2] 43.2% | [3] 55.9% | [4] 18.9% | [5] 45.9% | [6] 29.1%

CC(C)(C)OC(=O)NC(Cc1ccc([N+](=O)[O-])cc1)C(=O)NCC(=O)OCc1ccccc1 (stereo not given) (Boc-[ξPhe(4-NO2)]-Gly-OBn)
inactive: [1] -17.4% | [2] 8.45% | [3] 7.05% | [4] 32.5% | [5] -5.5% | [6] -9%

COc1cccc(NC(=O)C(=O)C(C(=O)c2ccccc2F)C2OC(=O)c3ccccc32)c1 (stereo not given)
inactive: [1] 15.6% | [2] 0.95% | [3] 35.5% | [4] 18.9% | [5] 7.85% | [6] 3.85%

CCOc1ccc(C(=O)OCCCl)cc1
inactive: [1] 9.85% | [2] 0.75% | [3] -3.1% | [4] 5.25% | [5] 6.75% | [6] 10.6%

CC1=CCCC(C)(C)C1/C=C/C(=O)O (stereo not given)
inactive: [1] 8.45% | [2] -7.35% | [3] -8.75% | [4] -36.3% | [5] -18.1% | [6] -9.2%

Cc1ccc(NC(=O)OCCOc2c(C(C)C)cccc2C(C)C)c([N+](=O)[O-])c1
inactive: [1] -0.8% | [2] -3.3% | [3] 8.55% | [4] -41.9% | [5] -7.7% | [6] 18.4%

CN(Cc1ccccc1)C(=O)Nc1ccc(F)c([N+](=O)[O-])c1
inactive: [1] 7.95% | [2] 28.6% | [3] 21.9% | [4] -4.2% | [5] 50.6% | [6] 16.2%

O=c1[nH]ncc(N/N=C(/C=C/c2ccc(C/C(=N/Nc3cn[nH]c(=O)c3Cl)c3ccccc3)cc2)c2ccccc2)c1Cl
inactive: [1] 30.1% | [2] 8.8% | [3] 33.2% | [4] -15.6% | [5] 9.65% | [6] 4%

CC12CCCC3(CC(=O)C(C)(C)C3C(=O)C1)C2 (stereo not given)
inactive: [1] -13.9% | [2] -16.1% | [3] -18.4% | [4] 10.2% | [5] 9.6% | [6] 6.2%

CCCCCCCCCCNCC(=O)O
inactive: [1] -11.1% | [2] -16.6% | [3] -1.65% | [4] -7.6% | [5] -1.6% | [6] -8.95%

O=[N+]([O-])c1c(O)c(O)c2ccccc2c1Nc1ccccc1
inactive: [1] -29.9% | [2] -5.8% | [3] -0.3% | [4] -62.4% | [5] 11.7% | [6] -1.65%

CCCCN(CCCC)c1ccc(N=C(C#N)c2ccc(N(CCCC)CCCC)cc2)cc1
inactive: [1] -21.4% | [2] -14.2% | [3] 14% | [4] -38.8% | [5] -3% | [6] 19.5%

CC(C)NC(=O)CS(=O)(=O)c1ccc(N)cc1
inactive: [1] -2.3% | [2] -11.8% | [3] 2.1% | [4] -0.3% | [5] 30% | [6] 7.7%

O=C(NCCCn1ccnc1[N+](=O)[O-])C(=O)NCCCn1ccnc1[N+](=O)[O-]
inactive: [1] 9.3% | [2] -12.2% | [3] -19.5% | [4] -8.95% | [5] -32% | [6] -23.4%

Cn1c(=O)c(N=Nc2c(=O)n(C)c(=O)n3c2[nH]c2ccccc23)c2[nH]c3ccccc3n2c1=O
inactive: [1] -2.1% | [2] 17.1% | [3] 7.4% | [4] -27.4% | [5] -10.7% | [6] 12.2%

C/C=C(\C)c1cc(=O)c2c(C)cc3c(c2o1)C(=O)c1c(O)c(C2CC(C)(N(C)C)C(OC(C)=O)C(C)O2)cc(C2CC(N(C)C)C(O)C(C)O2)c1C3=O (stereo not given)
inactive: [1] 17% | [2] 1.95% | [3] 9.8% | [4] 7.35% | [5] 8.15% | [6] -59.6%

CC#Cc1c(C#CC)c(OC)c2c(c1OC)C(=O)c1ccccc1C2=O
inactive: [1] -20.9% | [2] -29.3% | [3] -26.2% | [4] 3.3% | [5] -8.2% | [6] -25.1%
